In the library only some 19% were active in any assay of this set; here they are far more common.
TGFb inhibitor: qHTS for Inhibitors of TGF-b. HepG2 CAGA-GFP TGF-b/SMAD3 reporter, GFP fluorescence, 18 h; TGF-beta stimulated, 500 pg/mL final. Potency, µM (highest dose often 46.1 µM), actives largely listed as inhibitors. 410,000 compounds, 1.2% hits; note: nearly all actives have a fitted effect of over 65% in size
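First, reporter cells (HEPG2 CAGA-GFP) rested 2 h at 37 degrees C. Next, compounds were pinned in and TGF-beta added to 500 pg/mL final. After 18 h, GFP was imaged per cell and summed per well.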
IL1B secr inh: qHTS for Inhibitors of Inflammasome Signaling: IL-1-beta AlphaLISA Primary Screen. THP-1 LPS/ATP IL-1B secretion, AlphaLISA, 16 h; hits give low values. activity change, % at 57.5 µM. 360,000 compounds, 4.7% hits. AID 743279, 2014; in the data active = activity change below about -50%; inconclusive = mostly about -30% to -49%
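Secreted IL-1B measured by AlphaLISA bead assay after 16 h compound exposure of THP-1 cells; compounds (final up to 57.5 uM) added 1 h before LPS (250 ng/mL) and ATP (1.25 mM) stimulation; lower signal means less secretion.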
DT40 TDP1 CPT: qHTS for Inhibitors of human tyrosyl-DNA phosphodiesterase 1 (TDP1): qHTS in cells in presence of CPT; chicken DT40 Tdp1-/-;hTDP1 cells + 20 nM CPT, ATP luminescence, 48 h; Potency, µM (series often up to 46.2 µM), usual class: inhibitors; 420,000 compounds, 12% hits; AID 686979, 2013; note: nearly all actives have a fitted effect of over 55% in size
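Cell growth measured by CellTiter-Glo luminescence after a minimum 48 h, 37 C compound exposure with 20 nM CPT in Tdp1-knockout DT40 cells stably expressing hTDP1, seeded 400/well; qHTS titration format.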
HepG2 tox: qHTS for Inhibitors of TGF-b: Cytotox Counterscreen | HepG2 CAGA-GFP viability, ATP luminescence, 18 h | Potency, µM (doses to about 46.1 µM), hits mostly cytotoxic | 410,000 compounds, 0.76% hits | AID 588856, 2011
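CellTiter-Glo luminescence gave cytotoxicity after 18 hours at 37 degrees C. The cells were HepG2 CAGA-GFP in 1% FBS DMEM, stimulated with 500 pg/mL TGF-beta after compound addition. %Activity was normalised to no-cell wells (complete cell-killing) and DMSO (no toxicity), and curves were fitted and classified.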
TDP1 cell noCPT: qHTS for Inhibitors of human tyrosyl-DNA phosphodiesterase 1 (TDP1): qHTS in cells in absence of CPT | DT40 Tdp1-/- hTDP1 cells, no CPT, ATP luminescence, 48 h | Potency, µM (highest dose often 46.2 µM), hits mostly inhibitors | 420,000 compounds, 15% hits | AID 686978, 2013; note: nearly all actives have a fitted effect of over 55% in size
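Chicken DT40 Tdp1-/- cells stably complemented with human TDP1 were seeded at 400 cells/well with DMSO in place of 20 nM camptothecin. After compound pinning, cells grew at least 48 hr at 37 °C; viability read by CellTiter-Glo luminescence.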
S-ASM inh: Inhibitors of Secretory Acid Sphingomyelinase (S-ASM): qHTS. Sphingomyelin phosphodiesterase (Homo sapiens), P17405. placental ASM, HMU-PC fluorogenic substrate, 60 min. Potency, µM (top dose mostly 57.5 µM), hits mostly inhibitors. 340,000 compounds, 0.006% hits
Target sequence (P17405 47-631 limits assumed): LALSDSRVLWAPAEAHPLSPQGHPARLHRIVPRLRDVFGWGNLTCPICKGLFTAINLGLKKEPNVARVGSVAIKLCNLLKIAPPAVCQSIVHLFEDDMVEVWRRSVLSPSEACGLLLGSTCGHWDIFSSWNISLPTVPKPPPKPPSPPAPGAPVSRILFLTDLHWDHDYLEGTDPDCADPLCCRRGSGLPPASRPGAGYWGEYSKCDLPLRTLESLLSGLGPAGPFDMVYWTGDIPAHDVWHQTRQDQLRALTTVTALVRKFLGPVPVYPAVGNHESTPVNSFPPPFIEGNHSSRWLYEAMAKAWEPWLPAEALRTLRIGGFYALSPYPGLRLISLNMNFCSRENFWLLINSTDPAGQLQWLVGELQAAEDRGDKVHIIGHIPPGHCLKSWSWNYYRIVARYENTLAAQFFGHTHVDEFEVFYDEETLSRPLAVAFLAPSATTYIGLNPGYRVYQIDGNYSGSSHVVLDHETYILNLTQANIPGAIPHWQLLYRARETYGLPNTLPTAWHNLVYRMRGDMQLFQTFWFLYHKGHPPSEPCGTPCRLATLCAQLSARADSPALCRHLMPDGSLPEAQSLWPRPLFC
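Steps: dispense placental human ASM, pin compound, wait 10 min at room temperature, add HMU-PC0 substrate at 9 uM final, incubate 60 min at 37 °C, add stop solution raising pH to 10, read fluorescence.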
Hits are given with their value; - = inactive; ? = inconclusive; . = not tested or not shown; ! = not active in a repeat; [ ] = another dose, or the depositor's remark. Unless noted, calls come from the whole dose curve; as a rule, active = well fitted curve in the direction sought with a large enough effect; inconclusive = small, poorly fitted or top-dose-only effect, or another doubt; inactive = no such curve, though single readings can be large; an effect the other way counts as inactive or inconclusive.

SMILES | TGFb inhibitor | IL1B secr inh | DT40 TDP1 CPT | HepG2 tox | TDP1 cell noCPT | S-ASM inh
C(=C\c1ccnc2ccccc12)/c1ccccc1 | - | . | ? | - | 13µM | .
O=C1C=C(Nc2ccc(Cl)cc2)CC(c2ccccc2)C1 (configuration not stated) | - | - | 21µM | - | 12µM | -
CCn1ncc(/C=N\NC(=O)c2ccc3c(c2)c(C)c(C)n3Cc2ccccc2)c1C | - | - | - | - | ? | ?
N#CC1(NC(=O)Cn2cc(C(F)(F)F)ccc2=O)CCCC1 | - | - | - | - | - | -
C[C@@H](O)CNC(=O)c1[nH]cnc1C(=O)N[C@H](C)c1ccccc1 | - | - | - | - | - | .
COC(=O)Cn1ccc2cc(S(=O)(=O)N3CCCCC3)ccc21 | ? | - | 21µM! | - | ? | -
CC1CCCCN1S(=O)(=O)c1ccc2[nH]c(=O)cc(C(=O)NCCCN3CCCCCC3)c2c1 (configuration not stated) | - | - | - | - | - | -
CC(C)CC(=O)NCC1(N(C)C)CCCCC1 | - | . | - | - | - | .
c1ccc(CNc2c3ccccc3nc3ccccc23)cc1 | ? | -99.9 | 13µM | - | 18.4µM | -
COc1ccc(C(=O)NCC(c2ccco2)N2CCc3ccccc3C2)c(OC)c1 (configuration not stated) | ? | - | 23µM | - | 8.2µM | .
CCc1ccc(OCC(=O)Nc2ncn[nH]2)c(Br)c1 | - | . | - | - | - | .
COc1ccc2oc(=O)c(-c3nc(C)cs3)cc2c1 | - | - | - | - | - | -
COc1ccc([C@H]2CC(=O)C=C(c3cccc(OC)c3OC)C2)cc1OC | ? | - | ? | - | 23µM | -
COc1ccc(NS(=O)(=O)c2cc(C(=O)OC(C)C(=O)N3CCOCC3)ccc2Cl)cc1 (configuration not stated) | - | - | - | - | - | -
CCOc1ccc(NC(=O)C2CCN(S(=O)(=O)c3c(C)noc3C)CC2)cc1 | - | - | ? | - | - | -
CCN1C(=NCc2cccc(Cl)c2)N[C@@H](c2cccc(C(F)(F)F)c2)C(C(=O)OC)=C1C | 14.1µM | . | 11.2µM | - | ? | .
O=S(=O)(c1ccccc1)c1nc(-c2ccco2)oc1NCCN1CCOCC1 | - | - | - | - | - | -
Cc1ccc(NC(=O)c2cccs2)cc1S(=O)(=O)Nc1cccc(Cl)c1 | ? | -131.0 | - | - | ? | -
COc1ccc(-c2nn(CC(=O)Nc3ccc(Cl)c(Cl)c3)c(=O)c3ccccc23)cc1 | - | - | - | - | - | -
C[C@@]12CCC3[C@@](CCC4[C@@]3(C)CCC[C@@]4(C)C(=O)N3CCOCC3)(CC1=O)C2 (some centres not stated) | - | - | - | - | ? | -
CCCCNc1nc(NCc2ccccc2)nc2ccccc12 | . | -110.3 | 20.6µM | . | 8.2µM | .
COc1ccc(NS(=O)(=O)c2ccc3nc(COc4cccc5ccccc45)[nH]c3c2)cc1 | ? | - | 16µM | - | 21µM | -
CCCCSc1nc(SCC(=O)NCc2ccco2)c2c3c(sc2n1)COC(C)(CC)C3 (configuration not stated) | - | - | - | - | - | -
CCOC(=O)C1CCN(C(=O)c2ccc3c(SCC(=O)O)c4c(nc3c2)CCCC4)CC1 | - | - | - | - | - | -
O=C(Cc1ccc(F)cc1)N1CCC(c2nc3c(nnn3Cc3ccc(F)cc3)c(=O)[nH]2)CC1 | ? | . | ? | - | ? | .
SMILES | TGFb inhibitor | IL1B secr inh | DT40 TDP1 CPT | HepG2 tox | TDP1 cell noCPT | S-ASM inh
CC(=O)O/N=C1\C(=O)N(Cc2ccc(C)cc2)c2ccccc21 | - | -94 | - | - | ? | -
O=C(Nc1ccc(Br)cc1)c1cc(S(=O)(=O)NC2CCCC2)ccc1F | ? | . | 23µM | - | 21µM | .
CCc1ccc(N2CCN(S(=O)(=O)CC34CCC(CC3=O)C4(C)C)CC2)cc1 (configuration not stated) | - | -67 | - | - | 21µM | -
O=C(CN1C(=O)CCOc2ccccc21)Nc1ccc(Cl)c(S(=O)(=O)N2CCOCC2)c1 | - | - | - | - | ? | -
CCn1c(=O)c(=O)n(CC)c2cc(S(=O)(=O)Nc3cc(C)ccc3C)ccc21 | - | ? | - | - | - | -
Cc1ccc(C(=O)N2CCN(c3ccc(C(F)(F)F)cn3)CC2)o1 | - | - | ? | - | ? | -
O=C(C[n+]1cccc(Br)c1)c1ccc(Br)cc1 | ? | . | - | - | - | .
CCOc1c(Br)cc(/C=C2\N=C(C)OC2=O)cc1Br | - | - | 21µM | - | ? | -
CC1CC(Nc2ccccc2)c2ccccc2N1C(=O)c1ccncc1 (configuration not stated) | - | - | 9.2µM | - | 8.2µM | -
CCCS(=O)(=O)c1nc(S(=O)(=O)c2ccc(C)cc2)c(NC(C)c2ccccc2)s1 (configuration not stated) | . | . | ? | - | 10µM | .
Cc1csc(NC(=O)c2ccccc2)n1 | - | - | - | - | - | -
COc1cnc(-c2ccccn2)nc1N(C)c1ccccc1 | ? | - | 0.52µM | - | 0.41µM | -
c1ccc(NC(c2ccccc2)c2ccncc2)cc1 (configuration not stated) | - | - | - | - | - | -
N#Cc1c(-c2ccco2)cc(-c2ccc(F)cc2)nc1N | - | - | ? | - | 18µM | -
O=C(c1ccc(Br)cc1)N(c1ccccn1)C1CCCCC1 | - | - | ? | - | 14.6µM | -
CN1/C(=C/C(=S)NC(=O)C2(C)CC2(Cl)Cl)C(C)(C)c2ccccc21 (configuration not stated) | - | - | ? | - | 23.1µM | -
COc1ccc(-c2n[nH]c(=S)n2/N=C/C=C/c2ccccc2OC)cc1 | - | - | ? | - | ? | -

High-throughput results as filed in PubChem.
